From the supplement of paper PMC10849652
Of roughly 7,900 targets only a part is listed; those with a hit were picked by preference. About 0.6% of all pairs of compound and target were hits.

Tests used:
Assay in all cases: log2 fold change, soluble protein after heating vs DMSO (PISA); higher = thermal stabilisation; K562 cells, 10 uM, 30 min; active = over 0.2 and 3.5 SD of the protein, either way, in both replicates (recomputed)
[1] = compound: C1=CC=C(C=C1)[C@H](COC2=CC3=C(C=C2)NC(=O)N3)NC(=O)C4=CC=CN(C4=O)CC5=CC(=C(C=C5)F)F
In short: (§1)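 Aliquots of K562 cells (2×10^6 cells/mL) treated with 10 μM compound for 30 min were heated for 3 min over 48°C-58°C. After pooling and extraction in PBS with 0.5% NP-40 at 4°C, soluble protein from a 21,000xg, 90 min spin was quantified by TMTpro 16plex LC-MS/MS with channel sums equalised. Thermal stability is expressed against control samples, from duplicates, as a log2 fold change.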

[2] = compound: CC1=C(SC2=C1C(=N[C@H](C3=NN=C(N32)C)CC(=O)N)C4=CC=C(C=C4)Cl)C
In short: as §1

[3] = compound: CC1=C2C(=CC=C1)N=C(N(C2=O)C3=CC=CC=C3C)CN4C=NC5=C(N=CN=C54)N
In short: as §1

[4] = compound: Cc1sc2c(c1C)C(c1ccc(Cl)cc1)=N[C@@H](CC(=O)OC(C)(C)C)c1nnc(C)n1-2
In short: as §1

[5] = compound: c1ccc([C@@H]2C[C@H]2NC2CCNCC2)cc1
In short: as §1

Measured: log2 fold change

NCL (UniProt P19338)
UniProt P19338, sequence (P19338 whole entry, looked up): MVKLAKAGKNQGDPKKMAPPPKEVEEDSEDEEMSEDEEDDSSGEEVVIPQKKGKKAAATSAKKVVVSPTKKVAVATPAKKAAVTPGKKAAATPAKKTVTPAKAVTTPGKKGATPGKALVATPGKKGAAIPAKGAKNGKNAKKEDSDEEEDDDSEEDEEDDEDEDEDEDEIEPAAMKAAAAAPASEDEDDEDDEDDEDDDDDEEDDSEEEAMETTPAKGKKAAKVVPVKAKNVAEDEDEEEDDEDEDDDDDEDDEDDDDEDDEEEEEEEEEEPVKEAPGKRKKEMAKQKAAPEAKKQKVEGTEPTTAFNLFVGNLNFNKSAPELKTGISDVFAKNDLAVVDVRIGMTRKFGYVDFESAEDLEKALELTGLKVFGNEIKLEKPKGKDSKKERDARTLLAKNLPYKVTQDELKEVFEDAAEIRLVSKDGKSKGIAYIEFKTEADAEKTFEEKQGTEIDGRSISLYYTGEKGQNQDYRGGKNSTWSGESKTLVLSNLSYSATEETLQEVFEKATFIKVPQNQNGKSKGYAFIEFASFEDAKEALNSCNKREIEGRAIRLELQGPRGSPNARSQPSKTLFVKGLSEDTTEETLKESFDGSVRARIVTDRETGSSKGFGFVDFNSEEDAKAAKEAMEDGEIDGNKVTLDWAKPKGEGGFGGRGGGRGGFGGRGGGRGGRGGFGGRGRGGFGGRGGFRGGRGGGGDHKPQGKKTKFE
inactive: [1] 0.158 | [2] -0.365 | [3] -0.299 | [4] 0.227 | [5] 0

OXR1 isoform 2 (UniProt Q8N573)
inactive: [2] 0.126 | [3] 0.025 | [4] -0.035 | [5] -0.101

NELFCD (UniProt Q8IXH7)
UniProt Q8IXH7, sequence (Q8IXH7 whole entry, looked up): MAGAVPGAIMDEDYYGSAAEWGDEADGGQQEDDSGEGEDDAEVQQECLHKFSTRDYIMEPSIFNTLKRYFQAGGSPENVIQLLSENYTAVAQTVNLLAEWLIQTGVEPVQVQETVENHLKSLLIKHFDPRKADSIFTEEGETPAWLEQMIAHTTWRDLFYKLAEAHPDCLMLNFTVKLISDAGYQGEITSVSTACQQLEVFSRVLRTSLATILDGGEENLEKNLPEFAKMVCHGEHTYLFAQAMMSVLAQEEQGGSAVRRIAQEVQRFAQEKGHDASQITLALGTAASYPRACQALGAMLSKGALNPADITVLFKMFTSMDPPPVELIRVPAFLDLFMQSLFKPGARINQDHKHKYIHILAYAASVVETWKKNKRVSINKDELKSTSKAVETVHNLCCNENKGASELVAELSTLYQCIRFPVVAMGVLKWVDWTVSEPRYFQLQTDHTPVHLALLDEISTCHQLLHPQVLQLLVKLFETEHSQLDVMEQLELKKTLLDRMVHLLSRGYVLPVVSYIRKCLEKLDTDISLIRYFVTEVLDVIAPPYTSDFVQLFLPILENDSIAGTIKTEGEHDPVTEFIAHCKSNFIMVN
inactive: [1] -0.022 | [2] 0.155 | [3] 0.214 | [5] 0.034

NUP107 (UniProt P57740)
UniProt P57740, sequence (P57740 whole entry, looked up): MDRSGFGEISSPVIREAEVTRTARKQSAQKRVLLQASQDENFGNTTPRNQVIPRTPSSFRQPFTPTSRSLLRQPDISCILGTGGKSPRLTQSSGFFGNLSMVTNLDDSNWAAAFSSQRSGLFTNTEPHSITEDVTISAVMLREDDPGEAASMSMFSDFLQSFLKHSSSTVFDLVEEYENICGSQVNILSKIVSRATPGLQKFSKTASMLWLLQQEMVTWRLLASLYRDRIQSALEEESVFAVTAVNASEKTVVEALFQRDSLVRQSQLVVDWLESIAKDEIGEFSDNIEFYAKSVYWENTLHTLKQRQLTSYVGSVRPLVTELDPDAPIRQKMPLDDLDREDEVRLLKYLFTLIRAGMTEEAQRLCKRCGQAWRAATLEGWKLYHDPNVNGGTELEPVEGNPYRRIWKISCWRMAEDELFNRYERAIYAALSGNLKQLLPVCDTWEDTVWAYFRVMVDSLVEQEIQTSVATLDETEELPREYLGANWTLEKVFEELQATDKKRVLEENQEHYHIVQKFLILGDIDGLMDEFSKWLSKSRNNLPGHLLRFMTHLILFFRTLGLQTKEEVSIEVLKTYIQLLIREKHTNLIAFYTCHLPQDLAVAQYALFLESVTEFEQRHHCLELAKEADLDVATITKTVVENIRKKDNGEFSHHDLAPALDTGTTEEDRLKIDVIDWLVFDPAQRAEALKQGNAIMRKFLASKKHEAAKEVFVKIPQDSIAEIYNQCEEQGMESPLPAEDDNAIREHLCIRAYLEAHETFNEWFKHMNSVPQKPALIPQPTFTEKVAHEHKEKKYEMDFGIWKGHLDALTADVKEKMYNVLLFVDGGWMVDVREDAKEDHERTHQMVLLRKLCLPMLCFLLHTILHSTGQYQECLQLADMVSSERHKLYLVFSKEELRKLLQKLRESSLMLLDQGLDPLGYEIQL
inactive: [1] -0.02 | [2] -0.043 | [3] 0.051 | [4] 0.052 | [5] 0.025

OSBPL2 (UniProt Q9H1P3)
inactive: [2] -0.583 | [5] -0.09

MSL1 (UniProt Q68DK7)
inactive: [1] 0.083 | [3] 0.17

OSBPL3 (UniProt Q9H4L5)
inactive: [2] -0.077 | [3] -0.035 | [4] 0.292 | [5] 0.14

OTUD6B (UniProt Q8N6M0)
UniProt Q8N6M0, sequence (Q8N6M0 whole entry, looked up): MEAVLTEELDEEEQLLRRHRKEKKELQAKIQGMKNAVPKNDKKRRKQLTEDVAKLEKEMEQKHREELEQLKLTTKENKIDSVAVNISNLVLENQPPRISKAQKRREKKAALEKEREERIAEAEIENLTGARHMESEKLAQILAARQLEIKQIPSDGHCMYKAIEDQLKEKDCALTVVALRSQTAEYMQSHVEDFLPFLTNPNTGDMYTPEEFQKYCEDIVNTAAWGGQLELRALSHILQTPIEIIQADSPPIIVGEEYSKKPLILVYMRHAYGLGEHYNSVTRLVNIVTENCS
inactive: [1] -0.051 | [2] 0.022 | [3] 0.11 | [4] 0.03 | [5] -0.153

NAGPA (UniProt Q9UK23)
UniProt Q9UK23, sequence (Q9UK23 whole entry, looked up): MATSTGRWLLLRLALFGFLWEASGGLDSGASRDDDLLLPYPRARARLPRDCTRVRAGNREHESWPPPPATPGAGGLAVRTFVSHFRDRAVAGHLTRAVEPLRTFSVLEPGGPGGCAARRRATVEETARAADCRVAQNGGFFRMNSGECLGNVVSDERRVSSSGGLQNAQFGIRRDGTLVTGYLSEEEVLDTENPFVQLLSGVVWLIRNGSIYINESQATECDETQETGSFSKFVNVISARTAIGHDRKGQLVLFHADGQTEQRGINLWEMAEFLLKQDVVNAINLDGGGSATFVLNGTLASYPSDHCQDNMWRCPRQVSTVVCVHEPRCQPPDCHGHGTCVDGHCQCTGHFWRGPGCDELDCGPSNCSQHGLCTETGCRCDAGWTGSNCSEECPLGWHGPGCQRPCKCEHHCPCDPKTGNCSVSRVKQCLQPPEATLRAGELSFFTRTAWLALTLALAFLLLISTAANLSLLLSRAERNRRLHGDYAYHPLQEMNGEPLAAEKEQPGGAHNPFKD
inactive: [1] 0.179 | [2] -0.048 | [4] -0.004 | [5] 0.061

MRPS6 (UniProt P82932)
inactive: [1] -0.084 | [2] 0.012 | [3] 0.052 | [4] 0.052 | [5] -0.022

MMS19 isoform 8 (UniProt Q96T76)
inactive: [1] -0.034 | [2] -0.001 | [3] 0.133 | [4] 0.002 | [5] -0.003

NECTIN2 isoform 2 (UniProt Q92692)
inactive: [1] 0.179 | [3] -0.03

MON1B (UniProt Q7L1V2)
UniProt Q7L1V2, sequence (Q7L1V2 whole entry, looked up): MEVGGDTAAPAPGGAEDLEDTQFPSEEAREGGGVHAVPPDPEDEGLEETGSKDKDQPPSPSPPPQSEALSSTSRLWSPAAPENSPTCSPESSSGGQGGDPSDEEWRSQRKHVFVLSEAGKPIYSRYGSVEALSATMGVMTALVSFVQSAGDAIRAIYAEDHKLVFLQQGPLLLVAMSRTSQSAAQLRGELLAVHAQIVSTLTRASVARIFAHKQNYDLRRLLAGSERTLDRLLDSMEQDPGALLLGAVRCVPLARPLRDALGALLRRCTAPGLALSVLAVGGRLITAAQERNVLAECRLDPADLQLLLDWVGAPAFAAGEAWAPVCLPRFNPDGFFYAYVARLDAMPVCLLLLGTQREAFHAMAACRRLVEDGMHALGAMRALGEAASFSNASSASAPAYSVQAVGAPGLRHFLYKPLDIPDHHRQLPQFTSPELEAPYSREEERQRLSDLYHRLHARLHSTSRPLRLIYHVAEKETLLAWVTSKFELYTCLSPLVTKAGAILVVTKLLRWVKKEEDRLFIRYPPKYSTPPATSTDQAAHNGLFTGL
inactive: [1] -0.032 | [2] 0.044 | [3] 0.056 | [4] -0.008 | [5] -0.064

MON2 isoform 5 (UniProt Q7Z3U7)
inactive: [1] -0.023 | [2] 0.016 | [3] 0.109 | [4] -0.025 | [5] -0.073

NUMBL (UniProt Q9Y6R0)
UniProt Q9Y6R0, sequence (Q9Y6R0 whole entry, looked up): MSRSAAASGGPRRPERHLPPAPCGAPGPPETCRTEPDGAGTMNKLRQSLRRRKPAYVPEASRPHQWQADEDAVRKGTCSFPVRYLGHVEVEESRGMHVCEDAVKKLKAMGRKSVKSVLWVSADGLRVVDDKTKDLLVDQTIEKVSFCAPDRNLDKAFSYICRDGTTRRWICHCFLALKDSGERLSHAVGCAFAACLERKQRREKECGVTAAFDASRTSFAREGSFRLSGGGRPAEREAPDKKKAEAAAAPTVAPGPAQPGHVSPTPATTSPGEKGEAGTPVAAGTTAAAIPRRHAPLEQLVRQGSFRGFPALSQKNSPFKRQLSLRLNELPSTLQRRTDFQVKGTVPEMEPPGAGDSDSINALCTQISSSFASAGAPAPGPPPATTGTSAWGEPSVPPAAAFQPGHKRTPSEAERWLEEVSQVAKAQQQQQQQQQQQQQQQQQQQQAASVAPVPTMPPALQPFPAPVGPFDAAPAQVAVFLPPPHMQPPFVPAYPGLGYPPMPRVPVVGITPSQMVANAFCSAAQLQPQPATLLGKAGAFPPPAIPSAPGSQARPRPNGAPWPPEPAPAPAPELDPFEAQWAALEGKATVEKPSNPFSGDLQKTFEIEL
inactive: [1] -0.058 | [2] -0.084 | [3] 0.009 | [5] -0.009

NOLC1 isoform 3 (UniProt Q14978)
inactive: [2] 0.007 | [5] -0.021

NGLY1 (UniProt Q96IV0)
UniProt Q96IV0, sequence (Q96IV0 whole entry, looked up): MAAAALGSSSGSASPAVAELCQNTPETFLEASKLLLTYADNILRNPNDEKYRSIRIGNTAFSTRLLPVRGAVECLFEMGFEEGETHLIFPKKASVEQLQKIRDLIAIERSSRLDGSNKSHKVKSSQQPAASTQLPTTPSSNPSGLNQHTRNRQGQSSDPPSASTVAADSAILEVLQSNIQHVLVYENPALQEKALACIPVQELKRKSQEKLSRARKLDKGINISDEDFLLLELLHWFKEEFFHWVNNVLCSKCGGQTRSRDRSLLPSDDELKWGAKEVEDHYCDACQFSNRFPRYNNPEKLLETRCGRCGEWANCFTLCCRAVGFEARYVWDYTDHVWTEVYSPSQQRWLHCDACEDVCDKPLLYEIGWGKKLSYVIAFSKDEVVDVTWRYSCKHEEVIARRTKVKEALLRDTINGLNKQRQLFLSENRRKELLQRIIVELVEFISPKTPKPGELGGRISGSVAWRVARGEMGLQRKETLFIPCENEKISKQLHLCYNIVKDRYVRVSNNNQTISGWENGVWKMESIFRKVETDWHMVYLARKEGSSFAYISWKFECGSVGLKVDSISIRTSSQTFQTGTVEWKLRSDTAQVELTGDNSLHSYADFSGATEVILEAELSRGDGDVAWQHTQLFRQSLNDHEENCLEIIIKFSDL
inactive: [1] -0.084 | [2] 0.01 | [3] 0.114 | [4] 0.014 | [5] -0.046

NUDT7 (UniProt P0C024)
inactive: [1] -0.077 | [4] -0.047
